Test results taken from PubChem BioAssay AID743332 (Broad Institute, 2014).
Entries with a potency or affinity are not part of this list.

These molecules were tested against Caspase-6 (Homo sapiens) (UniProt P55212) (assay: inhibition of CASP6 peptide cleavage – biochemical, VEID-R110 fluorescence, dry powder retest, dose response (AID 743332)). Details: purified caspase-6, Z-VEID-R110 cleavage fluorescence; series mostly up to 35 µM; activity change, negative = inhibition: at the top concentration;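 active = at least 35% decrease in signal relative to neutral control well mean; inactive = the rest, opposite-direction activity included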.
Sequence of Caspase-6 (Homo sapiens) (P55212 24-179 limits assumed): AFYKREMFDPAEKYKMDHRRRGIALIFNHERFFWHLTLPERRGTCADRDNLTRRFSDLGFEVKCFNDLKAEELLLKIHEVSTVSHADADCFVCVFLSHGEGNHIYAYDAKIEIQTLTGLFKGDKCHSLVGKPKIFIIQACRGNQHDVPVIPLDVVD
Sequence of Caspase-6 (Homo sapiens) (P55212 194-293 limits assumed): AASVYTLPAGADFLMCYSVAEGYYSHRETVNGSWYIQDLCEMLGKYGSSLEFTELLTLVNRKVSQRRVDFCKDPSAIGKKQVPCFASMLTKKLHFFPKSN

Activity change, negative = inhibition, inactive:
CC(=O)Nc1ccc(C(=O)N2CCN(S(=O)(=O)c3ccc(C)cc3)CC2)cc1 -10.9%
CC(=O)Nc1ccc(S(=O)(=O)N2CCN(C(=O)c3ccccc3)CC2)cc1 10.7%
Cc1ccc(C(=O)N2CCN(S(=O)(=O)c3ccc4c(c3)OCCO4)CC2)cc1 -11%
O=C(c1ccccc1)N1CCN(S(=O)(=O)c2cccnc2)CC1 5.36%
O=C(c1ccccn1)N1CCN(S(=O)(=O)c2ccccc2)CC1 5.53%
COc1ccc(C(=O)N2CCN(S(=O)(=O)c3ccccc3)CC2)cc1 20.3%
COc1ccc(S(=O)(=O)N2CCN(C(=O)c3ccccc3)CC2)cc1 1.2%
O=C(c1ccc2c(c1)OCCO2)N1CCN(S(=O)(=O)c2ccccc2)CC1 6.42%
O=C(c1ccoc1)N1CCN(S(=O)(=O)c2cccnc2)CC1 5.59%
Cc1ccc(S(=O)(=O)N2CCN(C(=O)c3ccccc3)CC2)cc1 8.23%
O=C(C1COc2ccccc2O1)N1CCN(S(=O)(=O)c2ccccc2)CC1 (stereo not given) -3.24%
CC(=O)N1CCCc2cc(S(=O)(=O)N3CCN(C(=O)C4COc5ccccc5O4)CC3)ccc21 (stereo not given) 12%
Cc1ccc(C(=O)N2CCCN(S(=O)(=O)c3ccc(C)cc3)CC2)cc1 9.58%
[O-][n+]1c2c(nn1-c1ccccc1Cl)-c1nonc1CC2 4.6%
O=C(C1COc2ccccc2O1)N1CCN(S(=O)(=O)c2ccccc2F)CC1 (stereo not given) -2.1%
O=C(c1cccnc1)N1CCN(S(=O)(=O)c2cccnc2)CC1 8.03%
CC(=O)Nc1ccc(S(=O)(=O)N2CCN(C(=O)c3ccc(C)cc3)CC2)cc1 5.54%
O=C(c1ccccc1)N1CCCC(NS(=O)(=O)c2ccccc2)C1 (stereo not given) 7.3%
Cc1cccc(C(=O)N2CCCN(S(=O)(=O)c3ccc4c(c3)OCCO4)CC2)c1 25%
Cc1ccc(C(=O)N2CCN(S(=O)(=O)c3ccccc3)CC2)cc1 4.95%
Cc1ccc(S(=O)(=O)N2CCCN(C(=O)c3ccoc3)CC2)cc1 1%
Cc1ccc(C(=O)N2CCN(S(=O)(=O)c3ccccc3)CC2)o1 0.801%
Cc1ccc(C(=O)N2CCN(S(=O)(=O)c3ccc(C)cc3)CC2)cc1 4.57%
O=C(c1ccccc1)N1CCN(S(=O)(=O)c2ccc(Cl)cc2)CC1 3.42%
O=C(c1ccc(F)cc1)N1CCCN(S(=O)(=O)c2ccc(F)cc2)CC1 5%
Cc1ccc(S(=O)(=O)N2CCN(C(=O)c3ccco3)CC2)cc1 3.21%
Cc1ccc(S(=O)(=O)N2CCN(C(=O)C3COc4ccccc4O3)CC2)cc1 (stereo not given) 5.54%
O=C(c1cccs1)N1CCN(S(=O)(=O)c2ccccc2)CC1 0.185%
[O-][n+]1c2c(nn1-c1ccccc1)-c1nonc1CC2 4.39%
O=S(=O)(c1ccccc1)N1CCN(Cc2ccccc2)CC1 1.29%
